The source of these data is the supplement of paper PMC9177965.

“And” between values parts separate entries of the source, which are not always exact repeats. Identical values can stand only once.

The assay has as its system HT29 RNF43 G659fs (RNF43 659mut, CRISPR-edited). Description: cell viability activity relative to DMSO (negative = inhibition); higher = more viable cells (less growth inhibition). The following applies: 5 µM; 96 h. As for the experimental part:
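Broad Repurposing Library primary screen at a single dose of 5 uM. HT29 sg-Ctrl and HT29 RNF43 G659fs CRISPR-edited isogenic cells were seeded at 2500 cells/well in 384-well plates in duplicate and treated for 96 h. Viability was read by CellTiter-Glo and reported as % activity relative to DMSO, with MG132 as the positive control (negative = growth inhibition).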
Consider `O=Cc1cn(Cc2ccc(Cl)cc2)c2ccccc12`, for which the cell viability activity is -38.7%. Regarding `CCCCCCCCCCCCCCCC[n+]1ccccc1`, the cell viability activity is -92.7%. In the case of `CC[C@@H]1/C=C/C=C/C[C@H](C)[C@H](O)[C@](C)(O)C(=O)[C@H](C)[C@@H](O)[C@H](C)C(=O)[C@H](C)[C@@H](O)[C@H](C)/C=C/C(=O)O[C@H]2[C@@H](C)[C@@H](CC1)O[C@@]1(CC[C@@H](C)[C@@H](C[C@H](C)O)O1)[C@@H]2C` it was -38.4%.

For the molecule `CN1CCN(c2cccc3[nH]c(=O)oc23)CC1`, the cell viability activity was -64.6%. In the case of `C[C@H]1CCC/C=C/[C@@H]2C[C@H](O)C[C@H]2[C@H](O)/C=C/C(=O)O1` it was -99.3% and -97.5%; in that of `Cc1sc2c(c1C)C(c1ccc(Cl)cc1)=N[C@@H](CC(=O)Nc1ccc(O)cc1)c1nnc(C)n1-2`, -56.2%; in that of `C[C@@H]1CC[C@@]2(OC1)O[C@H]1C[C@H]3[C@@H]4CC=C5C[C@@H](O[C@@H]6O[C@H](CO)[C@@H](O[C@@H]7O[C@@H](C)[C@H](O)[C@@H](O)[C@H]7O)[C@H](O)[C@H]6O[C@@H]6O[C@@H](C)[C@H](O)[C@@H](O)[C@H]6O)CC[C@]5(C)[C@H]4CC[C@]3(C)[C@H]1[C@@H]2C`, -25.8%. `CC(C)(C)c1cc(C=C(C#N)C#N)cc(C(C)(C)C)c1O`: the cell viability activity was -79.1%. `CCN(CC)CCO[C@H]1CC[C@@]2(C)C(=CC[C@@H]3[C@@H]2CC[C@]2(C)C(=O)CC[C@@H]32)C1`: the cell viability activity was -67.5%. To `COc1cc2c(c(OC)c1OC)-c1ccc(OC)c(=O)cc1[C@@H](NC(C)=O)CC2` belongs -55.9% and -56.4%; to `COC(=O)C[C@](O)(CCC(C)(C)O)C(=O)O[C@@H]1C(OC)=C[C@]23CCCN2CCc2cc4c(cc2[C@H]13)OCO4`, -89.5%; to `COc1ccc(C[C@H]2NC[C@H](O)[C@H]2OC(C)=O)cc1`, -91.2%. `CC(C)[C@]12O[C@H]1[C@@H]1O[C@]13[C@]1(O[C@H]1C[C@H]1C4=C(CC[C@@]13C)C(=O)OC4)[C@@H]2O`: the cell viability activity is -90.2% and -88.7%. In the case of `O=[N+]([O-])C=Cc1ccc2c(c1)OCO2` it was -25.8%. In the case of `O=C1C=C2C=C[C@@H]3C[C@@]2(O1)[C@H]1CCCCN31` it was -29.8%. To `O=C1/C(=C/c2ccccc2)C[C@@]2(O)C3Cc4ccc(O)c5c4[C@@]2(CCN3CC2CC2)[C@H]1O5` belongs -81.4%. Take `Oc1cc(Cl)ccc1Oc1ccc(Cl)cc1Cl`: the cell viability activity was -89.3%. To `C[C@@H]1O[C@@H](O[C@@H]2C=C3CC[C@@H]4[C@H](CC[C@]5(C)[C@@H](c6ccc(=O)oc6)CC[C@]45O)[C@@]3(C)CC2)[C@H](O)[C@H](O)[C@H]1O` belongs -81.8%. Turning to `CC[C@H]1CN2CCc3cc(OC)c(OC)cc3[C@@H]2C[C@@H]1C[C@H]1NCCc2cc(OC)c(OC)cc21`, the cell viability activity is -93.8% and -97.5%. Regarding `C[C@]12CC[C@H](O)C[C@H]1CC[C@@H]1[C@@H]2C[C@@H](O)[C@]2(C)[C@@H](C3=CC(=O)OC3)CC[C@]12O`, the cell viability activity was -78.8%. To `COc1cc2cc(c1Cl)N(C)C(=O)C[C@H](OC(=O)C(C)C)[C@]1(C)O[C@@H]1[C@H](C)[C@@H]1C[C@@](O)(NC(=O)O1)[C@H](OC)/C=C/C=C(\C)C2` belongs -66.8%. As to `N#CC(C#N)=NNc1cccc(Cl)c1`, the cell viability activity is -83.3%. Turning to `C[C@]12CC[C@H]3[C@@H](CC[C@]4(O)C[C@@H](O)CC[C@]34C=O)[C@@]1(O)CC[C@@H]2C1=CC(=O)OC1`, the cell viability activity is -81.8%.

`CC[C@@]1(O)C(=O)OCc2c1cc1n(c2=O)Cc2cc3ccccc3nc2-1`: the cell viability activity was -94%. As for `C/C(=C\c1csc(C)n1)[C@@H]1C[C@@H]2O[C@]2(C)CCC[C@H](C)[C@H](O)[C@@H](C)C(=O)C(C)(C)[C@@H](O)CC(=O)O1`, the cell viability activity is -51.7%. In the case of `NC(=O)c1cn([C@@H]2O[C@H](CO)[C@@H](O)[C@H]2O)c2ncnc(N)c12` it was -95.1%; in that of `CC(=O)O[C@H]1C[C@H](O[C@H]2[C@@H](O)C[C@H](O[C@H]3[C@@H](O)C[C@H](O[C@H]4CC[C@@]5(C)[C@H](CC[C@@H]6[C@@H]5C[C@@H](O)[C@]5(C)[C@@H](C7=CC(=O)OC7)CC[C@]65O)C4)O[C@@H]3C)O[C@@H]2C)O[C@H](C)[C@H]1O[C@@H]1O[C@H](CO)[C@@H](O)[C@H](O)[C@H]1O`, -89.7%; in that of `Cn1c(COP(=O)(NCCBr)NCCBr)cnc1[N+](=O)[O-]`, -53.2%. Take `COc1cccc2c1C(=O)c1c(O)c3c(c(O)c1C2=O)C[C@@](O)(C(=O)CO)C[C@@H]3O[C@H]1C[C@H](N2CCO[C@H](OC)C2)[C@H](O)[C@H](C)O1`: the cell viability activity was -96.6%.

As for `Clc1cccc(SC2CCNCC2)n1`, the cell viability activity was -56.2%. Take `COc1cc([C@@H]2c3cc4c(cc3[C@H](O)[C@H]3COC(=O)[C@H]23)OCO4)cc(OC)c1OC`: the cell viability activity is -59.9%. In the case of `CC1CC(C)C(=O)C(C(O)CC2CC(=O)NC(=O)C2)C1` (stereo not given) it was -82.5%; in that of `O=C(C[C@H]1NCCC[C@@H]1O)Cn1cnc2cc(Br)c(Cl)cc2c1=O`, -91.6%. In the case of `Oc1cccc2cccnc12` it was -48.9%; in that of `C/C1=C/C[C@@H](/C(C)=C/c2csc(C)n2)OC(=O)C[C@H](O)C(C)(C)C(=O)[C@H](C)[C@@H](O)[C@@H](C)CCC1`, -63.7%; in that of `CO[C@H]1C[C@H](O[C@H]2CC[C@@]3(C)[C@H](CC[C@@H]4[C@@H]3CC[C@]3(C)[C@@H](C5=CC(=O)OC5)[C@@H](OC(C)=O)C[C@]43O)C2)O[C@@H](C)[C@@H]1O`, -84.3%.

Take `C=C1[C@@H](C)[C@H]2[C@H](Cc3ccccc3)NC(=O)[C@]23OC(=O)/C=C/[C@H](O)CCC[C@@H](C)C/C=C/[C@H]3[C@@H]1O`: the cell viability activity was -28.2%. In the case of `C[C@]12O[C@H](C[C@]1(O)CO)n1c3ccccc3c3c4c(c5c6ccccc6n2c5c31)CNC4=O` it was -88.5%; in that of `c1ccc2c(c1)[I+]c1ccccc1-2`, -61.9%. To `COC(=O)NC(=S)Nc1ccccc1NC(=S)NC(=O)OC` belongs -31.4%.
